Growth data for 14 molecules are collected here from PubChem BioAssay (NCI).

Some test systems named below: DU-145 prostate; K-562 leukemia; MALME-3M melanoma; MDA-MB-231 breast; RXF 393 renal; SF-268 CNS; SF-295 CNS; SF-539 CNS; UACC-257 melanoma; M14 melanoma.
Test in all cases: NCI-60 one-dose screen, 48 h (100 = growth as untreated, 0 = no growth, -100 = all killed)
Holding throughout (conditions): 10 µM unless noted

The structures appear in SMILES notation. About 83,000 compounds went through this panel and 20% of them were active in at least one assay; those are over-represented in the sample as a whole.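 48-hour exposure, single concentration, 96-well plates; percent growth endpoint where 0 means no net growth. Active: below 10.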 A number with no mark means an inactive call. Activity calls are given as the source filed them.

On to `COc1ncnc2c1ncn2C/C(Br)=C(\Br)CCl`, for which the growth was 36.8% in the experiment with DU-145 prostate; 7.96% (active) in the experiment with K-562 leukemia; -6.59% (active) with MALME-3M melanoma; 41.8% with MDA-MB-231 breast; 70.1% in the experiment with RXF 393 renal; 11.6% in the experiment with SF-268 CNS. Besides, the growth is 97.2% in the experiment with SF-295 CNS, 11.8% with SF-539 CNS, -40.5% (active) in the experiment with UACC-257 melanoma and -24.6% (active) in the experiment on M14 melanoma.
`CC(C)(C)[Si](C)(C)OC1[C@@H](COC(=O)NC(=O)CCl)O[C@@H](n2cnc3c(N)ncnc32)[C@H]1O[Si](C)(C)C(C)(C)C` (some centres not stated): the growth is 46.2% in the experiment on DU-145 prostate; -37.6% (active) in the experiment on K-562 leukemia; -57% (active) in the experiment on MALME-3M melanoma; 35.7% in the experiment on MDA-MB-231 breast; 64% in the experiment with RXF 393 renal; -19.6% (active) in the experiment with SF-268 CNS. Further, the figures for the growth in the experiment with SF-295 CNS, in the experiment on SF-539 CNS and with M14 melanoma were 45.7%, 89.8% and 18.4%, respectively.
Regarding `O=C(NC1CC1)c1cc2n(n1)CC(c1ccccc1)N2` (configuration not stated), the growth in the experiment on DU-145 prostate was 107%; in the experiment on K-562 leukemia, 103%; in the experiment with MALME-3M melanoma, 104%; in the experiment with MDA-MB-231 breast it was 91.3%; in the experiment on RXF 393 renal, 95.6%; with SF-268 CNS it was 95.2%. Moreover, the growth in the experiment on SF-295 CNS was 91.8%; in the experiment with SF-539 CNS, 96.3%; in the experiment with UACC-257 melanoma, 98.3%; with M14 melanoma, 101%.
Consider `COc1cccc(C2CC(=O)Nc3cc4c(cc32)CCC4)c1OC` (configuration not stated), for which the growth is 51.9% in the experiment with DU-145 prostate; 14.1% in the experiment on K-562 leukemia; 55.7% with MALME-3M melanoma; 60.3% in the experiment with MDA-MB-231 breast; 57% in the experiment on RXF 393 renal; 66.2% with SF-268 CNS. Also, the growth is 29% with SF-295 CNS, 60.7% in the experiment on SF-539 CNS, 71.7% in the experiment on UACC-257 melanoma and 25.5% in the experiment on M14 melanoma.
With `Cc1nn(-c2ccccc2)c2nc3nc4c(c(N)c3c(-c3ccc(Cl)cc3)c12)CCCC4`, the growth with DU-145 prostate is 109%; with K-562 leukemia it was 53.4%; in the experiment on MALME-3M melanoma it was 108%; in the experiment on MDA-MB-231 breast, 91.5%; with RXF 393 renal it was 90.9%; in the experiment on SF-268 CNS, 105%. Further, the growth is 96% in the experiment with SF-295 CNS, 96.9% in the experiment on SF-539 CNS, 91.9% with UACC-257 melanoma and 106% in the experiment on M14 melanoma.
`O=C1C2CC3C(CC2C(=O)[N]1[Sn]([c]1ccccc1)([c]1ccccc1)[c]1ccccc1)C1(Cl)C(Cl)=C(Cl)C3(Cl)C1(Cl)Cl` (configuration not stated): the growth with DU-145 prostate was -94.5% (active); with K-562 leukemia it was -30.8% (active); in the experiment with MALME-3M melanoma it was -91.8% (active); in the experiment with MDA-MB-231 breast it was -94.7% (active); in the experiment with RXF 393 renal, -76.1% (active); in the experiment with SF-268 CNS, -88.7% (active). The growth in the experiment with SF-295 CNS is -86.8% (active); in the experiment with SF-539 CNS, -99.9% (active); in the experiment with UACC-257 melanoma, -99.3% (active); with M14 melanoma it was -94% (active).
Take `O=c1[nH]c(-c2ccncc2)nc2sc3c(c12)CCCCCC3`: the growth with DU-145 prostate is 77.5%; in the experiment with K-562 leukemia, 88.1%; in the experiment on MALME-3M melanoma, 64%; with MDA-MB-231 breast, 62.1%; in the experiment on RXF 393 renal it was -1.71% (active); with SF-268 CNS, 83.5%. In addition, the figures for the growth in the experiment on SF-295 CNS, in the experiment with SF-539 CNS and with M14 melanoma were 53.2%, 82.6% and 85.3%, respectively.
Take `c1ccc(-c2n(Cc3ccc4ccccc4c3)c3ccccc3[n+]2Cc2ccc3ccccc3c2)cc1`: the growth in the experiment on DU-145 prostate was 4.24% (active); in the experiment with K-562 leukemia, -35.8% (active); in the experiment with MALME-3M melanoma, -57.5% (active); with MDA-MB-231 breast, -49.4% (active); in the experiment on RXF 393 renal, -39.4% (active); in the experiment on SF-268 CNS it was -61.9% (active). The growth in the experiment with SF-295 CNS is -47.1% (active); in the experiment on SF-539 CNS it was -16.2% (active); in the experiment on UACC-257 melanoma, -21.4% (active); in the experiment with M14 melanoma, -75.8% (active).
With `Cc1c(NCC(=O)Nc2nc3ccccc3[nH]2)c(=O)n(-c2ccccc2)n1C`, the growth with DU-145 prostate was 112%; in the experiment on K-562 leukemia, 101%; with MALME-3M melanoma it was 98.4%; in the experiment on MDA-MB-231 breast, 99.3%; with RXF 393 renal, 102%; in the experiment on SF-268 CNS it was 103%. Moreover, the growth in the experiment on SF-295 CNS was 109%; in the experiment on SF-539 CNS, 97.7%; in the experiment with UACC-257 melanoma it was 94.4%; with M14 melanoma it was 105%.
In the case of `Cc1ccc(C2SCC(=O)N2NC(=O)c2[nH]c3ccc(F)cc3c2-c2ccccc2)cc1` (configuration not stated), the growth in the experiment on DU-145 prostate was 106%; with K-562 leukemia, 75.8%; with MALME-3M melanoma it was 91.6%; in the experiment with MDA-MB-231 breast it was 86.4%; in the experiment on RXF 393 renal it was 78.7%; in the experiment on SF-268 CNS, 93.4%. Also, the growth in the experiment on SF-295 CNS is 92.4%; with SF-539 CNS, 97.6%; in the experiment on UACC-257 melanoma, 86.9%; in the experiment on M14 melanoma, 109%.
`COc1ccc(OC2=CC(=O)c3ccc(C)nc3C2=O)cc1`: the growth is 102% with DU-145 prostate; 43.5% with K-562 leukemia; 128% in the experiment on MALME-3M melanoma; 90.1% in the experiment with MDA-MB-231 breast; 88.9% with RXF 393 renal; 79.2% in the experiment with SF-268 CNS. Moreover, the growth is 96.8% with SF-295 CNS, 89.6% in the experiment with SF-539 CNS, 93.8% with UACC-257 melanoma and 87.3% with M14 melanoma.
In the case of `CC(C)(C)[Si](C)(C)OC1[C@@H](O[Si](C)(C)C(C)(C)C)[C@@H](CNC(=O)NC(=O)C(F)(F)F)O[C@H]1n1cnc2c(NC(=O)Nc3ccccc3)ncnc21` (some centres not stated), the growth with DU-145 prostate is -81.2% (active); in the experiment on K-562 leukemia it was -40.8% (active); with MALME-3M melanoma it was 74.8%; with MDA-MB-231 breast, 82.7%; in the experiment on RXF 393 renal, 104%; in the experiment on SF-268 CNS, -29% (active). Further, the growth in the experiment on SF-295 CNS is 69.5%; with SF-539 CNS, 92.5%; in the experiment with M14 melanoma it was 71.6%.
Regarding `Cc1nn(-c2ccccc2)c2nc3nc4c(c(N)c3c(-c3ccc(Cl)cc3)c12)CCC4`, the growth with DU-145 prostate was 90.1%; with K-562 leukemia it was 27.7%; in the experiment with MALME-3M melanoma it was 109%; in the experiment with MDA-MB-231 breast, 88.1%; in the experiment with RXF 393 renal, 79.9%; in the experiment on SF-268 CNS it was 102%. Besides, the growth was 92.1% in the experiment on SF-295 CNS, 90% with SF-539 CNS, 91.4% in the experiment on UACC-257 melanoma and 98.6% with M14 melanoma.
With `Nc1cc(Br)c(-c2nnc(CCC(=O)c3nc4ccccc4[nH]3)o2)c(Br)c1`, the growth in the experiment with DU-145 prostate is 103%; in the experiment on K-562 leukemia, 27%; in the experiment with MALME-3M melanoma, 58.7%; in the experiment with MDA-MB-231 breast, 76.7%; in the experiment with RXF 393 renal it was 92.6%; in the experiment with SF-268 CNS, 88.2%. Also, the growth with SF-295 CNS was 66.3%; in the experiment on SF-539 CNS, 93.9%; in the experiment on UACC-257 melanoma, 90.7%; in the experiment on M14 melanoma, 79.8%.
